ssDAF-12 act: activates DAF-12 receptor from parasite S. stercoralis; HEK293 ssDAF-12/GRIP1 lit1-tk-luc reporter, luminescence; % of 3 µM dafachronic acid response; activation, % at 6.8 µM; 370,000 compounds, 1% hits; AID 652126;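 active means activation above the mean over all tested compounds plus 3 SD, cut at about 0.9% in these data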
hcDAF12 agonist: activators of H. contortus DAF-12 nuclear receptor | activation, % at 6.8 µM | HEK293 hcDAF-12 lit1-tk-luc reporter, luminescence; 0% DMSO, 100% Δ7-dafachronic acid | 370,000 compounds, 1.4% hits | AID 652067;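 active means activation above the mean of all tested compounds plus 3 SD, cut at about 5.5% in these data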
SMARCA2 act: activators of SMARCA2 function. MG213 cells, MMTV-luciferase reporter, dexamethasone, overnight. activation, % at 9.1 µM. 370,000 compounds, 1% hits; in the data active means activation above about 7.8%
hgDAF-12 ag: activates the H. glycines DAF-12 receptor ligand-binding domain; HEK293 GAL4-hgDAF12 UAS-luciferase reporter, agonist luminescence; normalized to butyrate control; activation, % at 6.8 µM; 370,000 compounds, 1.8% hits; AID 687014;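 active means activation above a cutoff set at the mean of all screened compounds plus 3 SD, cut at about 10% in these data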
DAX1 inh-1: NR0B1 (DAX1) inhibition; P51843; HEK293 Gal4-DAX1 luciferase reporter, luminescence; inhibition, % at 6.75 µM; 340,000 compounds, 0.99% hits; AID 504766;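 active means inhibition above the mean over all tested compounds plus 3 SD, cut at about 4.2% in these data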;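 further: inhibition shows as a rise in luminescence from relieved DAX1 repression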
Target sequence (P51843 207-470 limits assumed): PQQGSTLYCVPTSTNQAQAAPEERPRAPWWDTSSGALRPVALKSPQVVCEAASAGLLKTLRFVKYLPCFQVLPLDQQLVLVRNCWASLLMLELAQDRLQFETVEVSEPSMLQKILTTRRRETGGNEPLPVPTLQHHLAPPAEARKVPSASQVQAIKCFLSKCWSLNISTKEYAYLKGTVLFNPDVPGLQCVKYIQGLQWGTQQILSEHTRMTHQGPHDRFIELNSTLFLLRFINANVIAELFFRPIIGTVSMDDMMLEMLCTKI
DAX1 inh-2: DAX1 (NR0B1) inhibition, primary screen; HEK293T StAR-luciferase reporter, SF-1/DAX-1 repression relief; inhibition, % at 6.8 µM; 370,000 compounds, 1.1% hits; AID 652010;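 active means inhibition above the mean over all tested compounds plus 3 SD, cut at about 3.6% in these data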;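 further: higher inhibition means more luminescence from relief of DAX-1 repression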
Each line names hits and unclear results; the compound was inactive in the other large screens. Hits are enriched below; roughly 4.8% of the tested compounds scored in any of these assays.

COc1cc2c(cc1OC)C(C)=NC1(CCCCC1)C2	DAX1 inh-1 4.6
COC(=O)CSc1nc(C)c2c(n1)CCCC2	DAX1 inh-1 4.6
COc1ccc(C)c2sc(=NC(=O)c3cccc(N4C(=O)CCC4=O)c3)n(C)c12	none
CC(=O)Nc1cccc(C(C)C2=CCCCC2)c1 (stereo not given)	SMARCA2 act 7.8 (no result: DAX1 inh-1)
Cc1ccc2nc(N3CCOCC3)c(C=O)cc2c1	DAX1 inh-1 8.2
COc1cccc(-c2coc3cc4oc(=O)c(CCC(=O)O)c(C)c4cc23)c1	hcDAF12 agonist 5.8
O[C@@H](CNC[C@H](O)c1ccccc1)c1ccccc1	none
COC(=O)C1=C(C)N(Cc2cccc(C(F)(F)F)c2)C(=NCC2CC2)NC1c1cccc(Cl)c1 (stereo not given)	none (no result: DAX1 inh-1)
CC(NC(=O)Cc1ccccc1[N+](=O)[O-])c1ccccc1 (stereo not given)	hcDAF12 agonist 6.3 (no result: DAX1 inh-1)
CC(=O)NCCNC(=O)c1ccc(CSc2ccc(Cl)cc2)cc1	ssDAF-12 act 0.9
Cc1csc(C)[n+]1CC(=O)c1ccccc1	none
O=C(c1cc(-c2ccccc2)on1)N1CCC(Oc2cccnc2)CC1	none (no result: DAX1 inh-1)
CCCCS(=O)(=O)N1CCCc2nc(-c3ccc(F)cc3)ccc21	none (no result: DAX1 inh-1)
CS(=O)(=O)N1CCc2cc(C(=O)Nc3ccccc3Cl)ccc21	DAX1 inh-1 21
O=C1CN(c2ccccc2)C(=S)N1C(=O)c1ccccc1	hcDAF12 agonist 5.7, hgDAF-12 ag 11, DAX1 inh-1 5.8
COC(=O)[C@]12C[C@H](CC(=O)NCc3cccc4ccccc34)C(=O)N(CCC3=CCCCC3)C1=C[C@H](C(C)C)O[C@@H]2C1CC1	none (no result: DAX1 inh-1)
O=C(NC(=S)Nc1ccccc1Br)C1CC1	none
Cc1cc(=O)[nH]c(-c2ccccc2O)n1	none (no result: ssDAF-12 act, hcDAF12 agonist, SMARCA2 act, hgDAF-12 ag, DAX1 inh-2)
C[C@H](O)[C@@H]1CN2CCc3c([nH]c4cccc(-c5ccc6c(c5)OCO6)c34)[C@@H]2C[C@@H]1N(C)C(=O)c1ccco1	none (no result: DAX1 inh-1)
CC1=NN(c2nc(-c3ccc(C)cc3)cs2)C(=O)C1N=Nc1ccccc1O (stereo not given)	ssDAF-12 act 0.9 (no result: DAX1 inh-1)
CNS(=O)(=O)c1cn(CC(=O)NCc2ccc(OC)cc2)cc1S(=O)(=O)NC	none
COc1cc(/C=N/NC(=O)c2c(C)nc3ccc(Cl)cn23)cc(OC)c1OC	DAX1 inh-1 5.3
CS(=O)(=O)N[C@@H]1C[C@@H]2O[C@H](CO)CC[C@@H]2O[C@@H]1CCc1ccc(-c2ccccc2F)cc1	none (no result: DAX1 inh-1)
O=[N+]([O-])c1ccc(/C=C/C2=NN(c3ccccc3)C(c3ccco3)C2)cc1 (stereo not given)	none
COc1cccc(/C=N/n2c(C)nc3ccccc3c2=O)c1O	DAX1 inh-1 5.5
COc1ccc(Oc2c(Cl)cnn(-c3ccc(C(C)C)c(C)c3)c2=O)cc1	none (no result: SMARCA2 act, DAX1 inh-1, DAX1 inh-2)
CN1CCN(/N=C/c2ccc(OCc3ccccc3)cc2)CC1	DAX1 inh-1 6.0
Nc1c(Cl)c(Cl)nc(C(=O)OCC(=O)N2CCCC2=O)c1Cl	none
COc1ccc(C(c2c[nH]c3ccccc23)c2c[nH]c3ccccc23)cc1O	ssDAF-12 act 2.8
CC(=O)NNc1nc(-c2ccc(C)cc2)cs1	none
COc1ccc(NC(=O)N(C)C[C@H]2OCc3cnnn3CCCC(=O)N([C@H](C)CO)C[C@@H]2C)c(OC)c1	none (no result: DAX1 inh-1)
COc1ccc(/C=N/NC(=O)c2cnccn2)c(OC)c1OC	none
COc1ccc(-c2cc3nc4n(c(=O)c3s2)CCCCC4)cc1	DAX1 inh-1 7.8
N#Cc1cccc(NC(=O)OC2CC3CC2[C@H]2CCCCN2[C@H]3Cc2ccccc2)c1 (stereo not given in full)	none (no result: DAX1 inh-1)
O=C(NCCc1c[nH]c2ccccc12)OCc1cn(-c2ccc(F)cc2)nn1	none (no result: DAX1 inh-1)
CO[C@H]([C@H](C)/C=C/N(C)C=O)[C@@H](C)C(=O)CC[C@H](C)[C@H](O)[C@H](C)[C@H]1OC(=O)/C=C/C(C)=C/C[C@H](O)C[C@@H]2C=CC[C@@H](C[C@H](OC)[C@@H](C)[C@@H](OC)C[C@@H](OC)[C@@H]1C)O2	none (no result: SMARCA2 act, DAX1 inh-1, DAX1 inh-2)
Cc1ccccc1C(=O)NNC1CC(=O)N(c2ccc3c(c2)OCCO3)C1=O (stereo not given)	none
COC(=O)C1=C(C)N(Cc2cccc(C(F)(F)F)c2)C(=NCc2cc(OC)c(OC)c(OC)c2)NC1c1ccccc1 (stereo not given)	none (no result: DAX1 inh-1)
CC1(C)CNC(=S)N1Cc1ccccc1	DAX1 inh-1 4.3
COC(=O)c1cc(-c2ccc(F)c(Cl)c2)c(=O)n2c1CCC2	none (no result: DAX1 inh-1)
CC(C1CC1)N(Cc1ccccc1)C(=O)NC(=O)c1ccc(F)cc1 (stereo not given)	hgDAF-12 ag 12
COc1ccc(C(c2ccc(OC)cc2)N2CCN(C(=O)c3noc(C)c3[N+](=O)[O-])CC2)cc1	none (no result: SMARCA2 act, DAX1 inh-1, DAX1 inh-2)
COc1cccc(NC(=O)c2ccccc2)c1	none
CCCC(=O)n1nc(-c2ccc(C)cc2)nc1NCc1ccco1	hgDAF-12 ag 13
O=C(O)c1oc2ccc(Br)cc2c1-n1cccc1	DAX1 inh-1 7.0
Cc1ccc2c(c1)N(CC(=O)NCCc1c[nH]c3ccccc13)C(=O)CO2	ssDAF-12 act 0.9
COc1ccc(CC2(CO)CCN(Cc3cnn(C)c3C)CC2)cc1	DAX1 inh-1 4.9
Cc1ccc2c(c1)N(CCCC(=O)N(C)Cc1ccc(F)cc1)C(=O)CO2	none (no result: DAX1 inh-1)
Cc1cc(Br)ccc1OCC(=O)N1CCCCCC1	none
Cc1c(NC(=O)c2ccc(NS(=O)(=O)c3ccc(F)c(F)c3)cc2)c(=O)n(-c2ccccc2)n1C	DAX1 inh-2 3.7
O=C(CCC(=O)c1ccc[nH]1)c1ccc(Cl)cc1	hcDAF12 agonist 6.0, hgDAF-12 ag 12.2
CCN1C(=S)SC(=O)C1=C1C=C(C)OC(C)=C1	none
COc1ccc(-c2[nH]ncc2CN2CCCO2)cc1F	none
CCCOc1ccc(C2C3=C(Nc4nc(N)[nH]c(=O)c42)c2ccccc2C3=O)cc1 (stereo not given)	none
c1ccc(CNc2cncnc2)cc1	ssDAF-12 act 1.1
CCC(=O)NC1=C(Cl)C(=O)C(NC(=O)CC)=C(Cl)C1=O	SMARCA2 act 8.6
CCC(CO)Nc1ccn2nc(-c3cccs3)cc2n1 (stereo not given)	hgDAF-12 ag 11.2, DAX1 inh-2 3.9 (no result: DAX1 inh-1)
O=C(N[C@H](Cc1ccccc1)C(=O)N1CCN(CC(=O)N2CCCC2)CC1)[C@H]1O[C@@H](n2ccc(=O)[nH]c2=O)[C@H](O)[C@@H]1O	none (no result: DAX1 inh-1)
COCC(=O)Nc1nc2ccccc2s1	hcDAF12 agonist 6.0
COC(=O)c1c(NC(=O)Cc2ccccc2)sc2c1CCN(C(C)C)C2	none
COC(=O)CN1C(=O)N(c2ccccc2)C(N(O)C(=O)Nc2ccccc2)C1(C)C (stereo not given)	DAX1 inh-1 4.6
Cc1cccc(NC(=S)NNC(=O)c2cc3c(s2)CCC(C)C3)c1C (stereo not given)	ssDAF-12 act 20.3

Screening results deposited in PubChem BioAssay by The Scripps Research Institute Molecular Screening Center.
